High-throughput results deposited in PubChem BioAssay by several laboratories.
CRFBP-R2 block = antagonists of CRF-binding protein/CRF-R2 receptor complex; actives 0.59% (n = 350,000); HEK293 CRF-R2/CRF-BP, CRF-induced calcium fluorescence; inhibition, % at 11.8 µM;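 active = inhibition of the ligand-induced calcium signal above about 50% at the single tested concentration, limit read from the data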
V-ATPase pHluor = alters yeast V-ATPase proton transport; S. cerevisiae, pHLuorin cytosolic pH fluorescence; response, % at 10 µM; actives 0.37% (n = 350,000); AID 504577; in the data active = response mostly above about 7.3%, no sharp cut-off; inactive = mostly below about 5.4%; note: actives read high
NTR1 ag = activates human neurotensin receptor 1; activation, % at 20 µM; actives 0.17% (n = 330,000); NTR1-U2OS beta-arrestin-GFP spot imaging, agonist mode; P30989;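 active = activation at or above 40% of the spot to cytoplasm intensity ratio, with at least 20 cells analyzed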;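 note: 0% = DMSO without peptide and 100% = 100 nM NTR1 peptide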
Target sequence (P30989 whole entry, looked up): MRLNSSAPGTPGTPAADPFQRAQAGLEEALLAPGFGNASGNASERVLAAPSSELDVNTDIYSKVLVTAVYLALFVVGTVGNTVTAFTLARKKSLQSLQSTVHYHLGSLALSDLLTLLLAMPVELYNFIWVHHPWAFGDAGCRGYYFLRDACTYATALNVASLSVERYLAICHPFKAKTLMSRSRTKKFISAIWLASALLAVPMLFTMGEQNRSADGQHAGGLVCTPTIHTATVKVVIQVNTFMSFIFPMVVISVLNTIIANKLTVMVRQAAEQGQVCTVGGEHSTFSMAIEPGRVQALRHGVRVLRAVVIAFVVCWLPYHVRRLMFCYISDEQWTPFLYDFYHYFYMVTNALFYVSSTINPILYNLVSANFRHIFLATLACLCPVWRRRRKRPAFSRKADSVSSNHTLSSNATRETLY
CRFBP-R2 agonist = agonists of human CRF-binding protein/CRF-R2 receptor complex; activation, % at 13.2 µM; HEK293 CRF-R2/CRF-BP, calcium dye fluorescence (FLIPR); percent of saturating CRF peptide response; actives 0.46% (n = 350,000); AID 588473;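 active = activation of at least 50%, plus an integration ratio under a set limit after plate pattern correction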;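 note: plate controls were neutral control wells without compound for no effect and CRF at EC100 for full effect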
Active calls of the source: *. Hits are enriched below; roughly 1.5% of the tested compounds scored in any of these assays.

For Fc1ccc(N=c2ssnc2Cl)c(F)c1 the results were CRFBP-R2 block -10, V-ATPase pHluor 0, NTR1 ag 0 and CRFBP-R2 agonist 70*.
`CCCCN1C(=O)/C(=C/C=C2/CC(C)(C)CN2C)SC1=S` gave CRFBP-R2 block -268, V-ATPase pHluor 0, NTR1 ag -4 and CRFBP-R2 agonist 196*.
Cc1nn(-c2cccc([N+](=O)[O-])c2)c(N)c1-c1ccccc1 was read as CRFBP-R2 block 57*, V-ATPase pHluor 0, NTR1 ag 1 and CRFBP-R2 agonist 0.
Screening O=C(Nc1ccc([N+](=O)[O-])cc1Cl)c1cccc([N+](=O)[O-])c1 returned CRFBP-R2 block 25, V-ATPase pHluor -2 and CRFBP-R2 agonist -1.
Screening Cn1c(SCC(=O)c2ccc3c(c2)OCCO3)nnc1C(F)(F)F returned CRFBP-R2 block 111*, V-ATPase pHluor 1, NTR1 ag -1 and CRFBP-R2 agonist -1.
Screening COc1ccc(CCNC(=O)Cn2nnc(C(=O)Nc3cccc(C)c3C)c2N)cc1OC returned CRFBP-R2 block 40, V-ATPase pHluor -1, NTR1 ag 2 and CRFBP-R2 agonist -1.
`Cc1ccc(-c2c[n+](CC(=O)Nc3nc(-c4ccc(F)cc4)cs3)c3n2CCC3)cc1` gave CRFBP-R2 block 63*, V-ATPase pHluor -4, NTR1 ag 4 and CRFBP-R2 agonist -1.
Cc1cc(NS(=O)(=O)c2ccc(NC(=O)CSc3nc4ncc(Br)cc4[nH]3)cc2)nc(C)n1 was read as CRFBP-R2 block 30, V-ATPase pHluor 1, NTR1 ag 1 and CRFBP-R2 agonist -1.
For O=C(COC(=O)c1cc(Br)ccc1O)NC1CCCCCC1 the results were CRFBP-R2 block 8, V-ATPase pHluor 4, NTR1 ag 3 and CRFBP-R2 agonist -1.
For Cc1cc(C)n(CCCNC(=O)c2ccc(C)c(S(=O)(=O)N3CCOCC3)c2)n1 the results were CRFBP-R2 block 5, V-ATPase pHluor -1, NTR1 ag 2 and CRFBP-R2 agonist -1.
O=C(COC(=O)CC1c2ccccc2CCN1S(=O)(=O)c1ccc(F)cc1)Nc1ccccc1 (stereo unspecified) was read as CRFBP-R2 block 57*, V-ATPase pHluor -1, NTR1 ag 3 and CRFBP-R2 agonist 7.
CC(=O)N1CCOc2ccc(S(=O)(=O)N3CCC(C(=O)NCc4ccc(C)cc4)CC3)cc21 was read as CRFBP-R2 block 53*, V-ATPase pHluor -1, NTR1 ag 0 and CRFBP-R2 agonist 2.
Cc1cccc(N2CCN(S(=O)(=O)c3ccc4c(c3)NC(=O)CS4)CC2)c1C was read as CRFBP-R2 block -6, V-ATPase pHluor 1, NTR1 ag 12 and CRFBP-R2 agonist 4.
`COc1ccc(S(=O)(=O)N2CCC(O)(c3ccc(Cl)cc3)CC2)cc1OC` gave CRFBP-R2 block -1, V-ATPase pHluor 17*, NTR1 ag 1 and CRFBP-R2 agonist 0.
For COc1ccc(-c2cc(-c3ccccc3)c(C#N)c(SCC(=O)O)n2)cc1 the results were CRFBP-R2 block 28, V-ATPase pHluor -2, NTR1 ag 0 and CRFBP-R2 agonist -1.
O=[N+]([O-])/C(C(Cl)=C(Cl)Cl)=C(/NC1CC1)Sc1ccccc1 was read as CRFBP-R2 block 56*, V-ATPase pHluor 3, NTR1 ag -2 and CRFBP-R2 agonist -2.
For COC(=O)C(Nc1nccs1)(OC)C(F)(F)F (stereo unspecified) the results were CRFBP-R2 block 7, V-ATPase pHluor 17*, NTR1 ag -2 and CRFBP-R2 agonist 0.
Screening CC(C)C[C@H]1CN=C(Nc2ccccc2)N1CC1CCCC1 returned CRFBP-R2 block -3, V-ATPase pHluor -1, NTR1 ag -2 and CRFBP-R2 agonist -1.
`Cc1ccc(/C=C2\Sc3ccccc3C2=O)s1` gave CRFBP-R2 block -41, V-ATPase pHluor -9, NTR1 ag -1 and CRFBP-R2 agonist 17.
Screening CC1CCN(c2ccc3c(c2)S(=O)(=O)c2cccc(C(=O)NCc4ccc(F)cc4)c2C3=O)CC1 returned CRFBP-R2 block -34, V-ATPase pHluor -5, NTR1 ag 2 and CRFBP-R2 agonist 85*.
O=C(Cc1cnc2ncnn2c1)N1CCc2c([nH]c3ccccc23)C1c1ccccc1F (stereo unspecified) was read as CRFBP-R2 block 0, V-ATPase pHluor 0, NTR1 ag 3 and CRFBP-R2 agonist -1.
Cc1cc(F)ccc1S(=O)(=O)NCC1CC2CCC1C2 (stereo unspecified) was read as CRFBP-R2 block -93, V-ATPase pHluor 2, NTR1 ag 2 and CRFBP-R2 agonist 87*.
For Cc1nc(C(=O)O)cc([N+](=O)[O-])c1C the results were CRFBP-R2 block 3, V-ATPase pHluor -3 and CRFBP-R2 agonist 1.
COc1ccccc1NC(=S)NCc1ccccc1Cl was read as CRFBP-R2 block 27, V-ATPase pHluor 0, NTR1 ag 0 and CRFBP-R2 agonist -2.
`COc1cc(NC(=O)c2ccc([N+](=O)[O-])cc2)ccc1NC(=O)C(C)C` gave CRFBP-R2 block 0, V-ATPase pHluor -1, NTR1 ag 1 and CRFBP-R2 agonist -2.
For NC(=O)CS(=O)(=O)c1nc2ccccc2n1Cc1ccccc1F the results were CRFBP-R2 block 118*, V-ATPase pHluor -5, NTR1 ag -2 and CRFBP-R2 agonist 2.
For CC(=O)Nc1ccc(C(=O)CN2CCN(c3ccccc3)CC2)cc1 the results were CRFBP-R2 block -1, V-ATPase pHluor 3, NTR1 ag 0 and CRFBP-R2 agonist 0.
C[C@H]1O[C@@H](O[C@H]2CC[C@@]3(C)C(CC[C@]4(C)C3C=C[C@]35OC[C@@]6(CCC(C)(C)C[C@H]63)[C@@H](O)C[C@]54C)[C@]2(C)CO)[C@H](O)[C@@H](O[C@@H]2O[C@H](CO)[C@@H](O)[C@H](O)[C@H]2O)[C@H]1O (stereo partly specified) was read as CRFBP-R2 block -46, V-ATPase pHluor 13, NTR1 ag 0 and CRFBP-R2 agonist 87*.
For O=C(Nc1ccc(S(=O)(=O)N2CCCCC2)cc1)C1CC(=O)N(c2ccccc2)C1 (stereo unspecified) the results were CRFBP-R2 block -14, V-ATPase pHluor -3, NTR1 ag -1 and CRFBP-R2 agonist 0.
`O=c1oc2ccccc2cc1-c1nc(-c2cccs2)cs1` gave CRFBP-R2 block -27, V-ATPase pHluor -5, NTR1 ag 3 and CRFBP-R2 agonist 15.
Cc1ccccc1OCCC(=O)OCC(=O)Nc1c(C)nn(-c2ccccc2)c1C was read as CRFBP-R2 block 10, V-ATPase pHluor 5, NTR1 ag -1 and CRFBP-R2 agonist -3.
For Cc1cc2ccccn2c1C(=O)c1ccc([N+](=O)[O-])o1 the results were CRFBP-R2 block 2, V-ATPase pHluor 11*, NTR1 ag 4 and CRFBP-R2 agonist -1.
For O=C(COC(=O)Cc1ccc(S(=O)(=O)N2CCOCC2)s1)Nc1ccccc1Cl the results were CRFBP-R2 block -6, V-ATPase pHluor -3, NTR1 ag -3 and CRFBP-R2 agonist -2.
For COc1ccc(CCNc2nc(N3CCCCC3)nc(N3CCCCC3)n2)cc1OC the results were CRFBP-R2 block 74*, V-ATPase pHluor 0, NTR1 ag 16 and CRFBP-R2 agonist 0.
Screening CN(Cc1ccccc1)C(=O)c1ccc(NC(=O)Cc2cccc(NC(=O)C3CCCN(C(=O)CCc4ccccc4)C3)c2)cc1 (stereo unspecified) returned CRFBP-R2 block 4, V-ATPase pHluor 7, NTR1 ag 1 and CRFBP-R2 agonist 2.
